Screening data as filed in PubChem BioAssay.
D2 ag-1: human D2 receptor agonism in beta-arrestin assay; P14416; DiscoveRx PathHunter D2 beta-arrestin, luminescence, 90 min; 100% = 57 uM dopamine signal; activation, % (concentration not given with the values); 360,000 compounds, 0.084% hits; in the data active means activation above about 40%; inconclusive means between about 15% and that limit
Target sequence (P14416 whole entry, looked up): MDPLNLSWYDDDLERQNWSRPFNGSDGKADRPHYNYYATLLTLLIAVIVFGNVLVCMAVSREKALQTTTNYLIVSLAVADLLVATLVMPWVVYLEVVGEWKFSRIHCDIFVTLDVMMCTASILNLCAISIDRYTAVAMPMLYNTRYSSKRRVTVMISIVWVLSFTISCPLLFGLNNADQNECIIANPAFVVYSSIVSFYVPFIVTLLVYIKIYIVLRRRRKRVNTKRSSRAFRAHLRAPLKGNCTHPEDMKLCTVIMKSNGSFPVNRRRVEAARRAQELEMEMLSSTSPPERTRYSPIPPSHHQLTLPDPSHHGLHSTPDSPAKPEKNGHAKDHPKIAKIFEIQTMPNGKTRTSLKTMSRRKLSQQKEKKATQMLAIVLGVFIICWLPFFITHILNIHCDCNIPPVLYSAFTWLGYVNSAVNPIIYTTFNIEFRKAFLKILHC
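DiscoveRx PathHunter D2 beta-arrestin cells (2,100/well) attached overnight, then compound-stimulated 90 min at 37 C in HBSS/10 mM HEPES/0.1% Tween-20 buffer; beta-galactosidase complementation read by luminescence after 1 h at ambient temperature. Dopamine 57 uM final (EC100) as control.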
D2 PAM-1: positively modulates the human D2 dopamine receptor allosterically; P14416; HEK293 T-REx D2, calcium flux, EC20 dopamine potentiation; potentiation, % at 10 µM; 340,000 compounds, 0.34% hits;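 active means potentiation over 3 SD above the plate norm, cut at about 30% in these data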; further: 0% is about no effect
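Using a no-wash calcium dye in inducible, force-coupled HEK293 Trex cells expressing D2, we tracked fluorescence each second for 180 s after compound, then for 180 s after EC20 dopamine to detect augmented signalling.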
D2 PAM-2: potentiates the human D2 dopamine receptor allosterically | P14416 | DiscoveRx D2 beta-arrestin cells, luminescence, 90 min; 100% = 57 uM dopamine signal | potentiation, % (concentration not given with the values) | 360,000 compounds, 0.23% hits | AID 624464; in the data active means potentiation above about 50%; inconclusive means mostly about 30% to 49%
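PathHunter D2 cells, attached overnight at 37 deg C, received compound in DMSO plus dopamine at EC20 (50 nM final) for 90 min at 37 deg C. Beta-arrestin recruitment was read as luminescence after 1 h with detection reagent at ambient temperature.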
D2 antagonist: D2 dopamine receptor (human) antagonism; inhibition, % at 10 µM; HEK293 TREx D2 cells, calcium flux, dopamine EC80; P14416; 340,000 compounds, 2% hits; in the data active means inhibition above about 30%; inactive means below that, where a call was filed; further: 0% is about no effect
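Inhibition of EC80 dopamine-driven calcium flux, recorded kinetically, defines activity here; cells are a tetracycline-induced HEK293 T-REx line expressing force-coupled D2.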
D2 ag-2: D2 dopamine receptor (human) agonism | HEK293 T-REx D2 cells, calcium flux agonist mode | 340,000 compounds, 0.53% hits | activation, % at 2 µM | P14416;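 active means activation over 3 SD above normal in the single-dose calcium agonist read, cut at about 30% in these data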; further: 0% is about no effect
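Calcium-flux readout, 1 cycle/sec over 180 s following compound pin transfer, in inducible HEK293 Trex D2 cells (force-coupled); dopamine controls included. Positive calcium responses during this window marked compounds as potential agonists.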
Numbers without * were called inactive; ? = inconclusive; . = no result given; ! = not active in a repeat. The list is not random: actives were taken first. Their share in the collection is about 2.4%.

SMILES	D2 ag-1	D2 PAM-1	D2 PAM-2	D2 antagonist	D2 ag-2
Oc1ccc2ccccc2c1CNn1cnnc1	1.5	-6.5	-3.4	32.6*	0.2
Cn1c(SCc2ccccc2)nnc1-c1c[nH]c2ccccc12	-3.6	6.9	-8.2	35.2*	0.5
COc1ccc(CN2CCN(Cc3c[nH]c4ccccc34)CC2)cc1OC	-2.9	.	-28.3	.	.
CCc1ccccc1NC(=O)Cn1nnc(C(=O)NCc2ccco2)c1N	.	-2.4	.	.	-0.4
ON=C1c2ccccc2-c2ccc(O)cc21	-5.9	.	-18.2	.	.
C#CCOCCOCCOCCNc1nc(N2CCN(C(=O)[C@H]([C@@H](C)CC)n3cc(CCCN=C(N)N)nn3)CC2)nc(N2CCN(C(=O)[C@H](CCCCN)n3cc(CCCC)nn3)CC2)n1	-3.2	2.3	-9.9	4.8	0.3
CCCCC1=CC2=CC(=O)C(C)(OC(=O)CC)C(=O)C2=CN1Cc1ccc(OC)cc1 (centres undefined)	3.1	9.4	-1.2	30.9*	-0.2
Cc1c(/C=N\NC(=O)C2COc3ccc(C(C)(C)C)cc3O2)c2ccccc2n1C (centres undefined)	44.8*	-9.7	118.0*	58.0*	1.2
O=C(c1ccc2c(c1)N(Cc1cccc(Cl)c1)C(=O)c1ccccc1S2=O)N1CCN(c2cccc(C(F)(F)F)c2)CC1 (centres undefined)	.	-12.2	.	.	-0.2
CCCOc1ccc(C(=O)NC2CCSc3ccccc32)cc1 (centres undefined)	0.5	5.8	-3.8	36.0*	-1.1
Cc1cc(NC(=O)c2cc(-c3ccc(F)cc3)on2)nn1Cc1ccc(Cl)cc1	.	-9.1	.	.	1.1
Cc1cccc(C)c1OCC(=O)NCC1(N2CCOCC2)CCCCC1	.	-19.1	.	.	-1.6
COc1ccccc1C1SCCN1S(=O)(=O)c1ccccc1 (centres undefined)	-0.5	.	-7.2	.	.
O=C(Nc1ccc2c(c1)C(=O)OC2)c1ccc(C(F)(F)F)cc1	-2.5	-14.9	-14.7	33.7*	-0.6
CC(C)(C)c1ccc(C(=O)CSc2n[nH]c(=O)[nH]c2=O)cc1	-2.7	-7.8	-1.3	30.7*	0.1
COc1ccc(-c2ccc(CCC(=O)O)n2CC(=O)Nc2cccc(C(F)(F)F)c2)cc1	.	-3.5	.	.	19.8
C/C(=N\NC(=O)c1nnn(-c2nonc2N)c1CN1CCCCC1)c1ccccc1O	-5.6	-3.7	-6.5	30.1*	-0.2
CC(=O)Nc1ccc(C(=O)COC(=O)c2c(C)noc2C)c(F)c1	1.2	-4.0	-23.5	-36.5	-0.6
Cc1ccc(C)n1-c1nnc(N2CCC(C(=O)Nc3ccccc3Br)CC2)s1	.	.	.	.	-0.1
O=c1cc(N2CCN(Cc3ccccc3)CC2)[nH]c(=O)n1-c1ccc(Br)cc1	-0.8	-0.4	-3.8	38.2*	0.6
CCOC(=O)C1CCCN(CCCc2ccccc2)C1 (centres undefined)	-3.2	-22.4	-10.8	70.0*!	1.2
COc1ccc(NC(=S)N2CCN(C(=O)c3ccco3)CC2)c(OC)c1	1.5	-0.7	-10.7	1.8	9.6
Cc1ccc(C(C)C)c(OCCNCCc2ccccc2)c1	-1.1	-21.5	-15.0	41.4*	-2.6
COc1ccccc1C1CCN(Cc2ccccc2)CC1	-8.4	-29.3	-39.8	83.2*	32.1*
Cc1ccc(CNC(=O)c2cc(-c3ccccc3C)nn2CC2CC(c3cccnc3)=NO2)cc1 (centres undefined)	3.6	.	-99.8	.	.
SMILES	D2 ag-1	D2 PAM-1	D2 PAM-2	D2 antagonist	D2 ag-2
CCc1cc(C(=O)NCC(c2cccs2)N2CCOCC2)sc1C (centres undefined)	-2.0	-5.3	-37.5	31.4*	0.0
Cc1ccc(-c2noc(-c3ccc(NCc4ccco4)c([N+](=O)[O-])c3)n2)cc1	.	-3.4	.	.	-1.2
COc1ccc(CCNC(=O)CSc2nc3[nH]ncc3c(=O)n2-c2ccccc2OC)cc1OC	-1.3	8.9	6.6	36.7*	2.6
Cn1nnnc1SCC(=O)N1CCCc2ccccc21	-3.2	-5.3	-3.1	40.6*	-0.5
Cc1ccc(C)c(NC(=O)c2cc(C)nc3ccccc23)c1	-0.5	1.5	12.5	-2.4	-2.0
COc1ccc(C2CC(=O)N(CC(=O)Nc3ccc(C(F)(F)F)cc3)c3ccccc3S2)cc1 (centres undefined)	.	6.8	.	.	0.5
CCN(CC(=O)Nc1cc(Cl)ccc1C)C(=O)C1CC1	-0.8	7.0	-3.0	55.7*	0.2
O=C(O)c1nn2cc(CCO)cnc2c1Cl	0.7	33.5*	-5.3	-6.2	1.0
CC1CCN(Cc2cnc(Cl)s2)CC1	-2.7	0.4	-0.8	-12.8	1.5
Cc1ccc(NC(=O)CSc2nc3c(sc4ccccc43)c(=O)n2CCCC(=O)NC2CCCC2)cc1C	.	6.8	.	.	0.7
CCCc1cc(C(N)=O)c(NC(=O)c2ccoc2C)s1	-5.1	.	-10.5	30.9*	1.7
CN1CCN(C(c2ccccn2)c2cc(Cl)c3cccnc3c2O)CC1 (centres undefined)	-1.6	24.4	-26.7	-3.8	1.0
COc1ccccc1NC(=O)CN1C(=O)c2cccc3cccc1c23	.	-1.5	.	.	-1.0
Cc1ccc(NC(=O)c2ccc3c(c2)OCCO3)cc1S(=O)(=O)Nc1cccc(Cl)c1	2.5	-4.1	6.7	31.3*	1.4
COc1cccc(CNC(=O)c2oc3ccc4c(c3c2C)C(=O)CC(C)(C)O4)c1OC	.	.	.	.	0.0
COc1ccc(Cl)cc1C(=O)Nc1ccc2oc(-c3ccc(C(C)(C)C)cc3)nc2c1	.	-3.3	.	.	.
Cc1csc(SCC(=O)Nc2ccc(C)c(F)c2)n1	-2.6	-22.6	-17.2	36.8*	-1.4
CCN(CC)c1ccc2c(c1)oc(=O)c1c(Cl)cc(=O)oc12	-5.0	-4.5	-32.8	51.4*	47.7*
CCOC(=O)c1c(C)[nH]c(C)c1S(=O)(=O)N(C)CC(=O)Nc1ccc(C)cc1Br	.	-4.4	.	.	-0.5
Cc1cc2c(N=O)c(NO)ccc2[nH]1	14.7	.	63.2*	.	.
O=C(C1CCN(S(=O)(=O)Cc2ccccc2)CC1)N1CCN(c2cccc(C(F)(F)F)c2)CC1	.	4.6	.	.	0.2
Cc1ccc(S(=O)(=O)NC(=O)NCCCCNC(=O)NS(=O)(=O)c2ccc(C)cc2)cc1	-0.3	11.0	-2.1	-2.8	-0.5
CCOc1cc(C2C(C(=O)OC)=C(C)N=C3SC(C)C(=O)N32)ccc1OC(C)=O (centres undefined)	-3.0	4.4	-14.5	-1.5	-0.3
CCOc1ccc(NC(=O)CCn2c(=O)[nH]c3ccsc3c2=O)cc1	-0.4	36.5*	1.8	2.4	0.5
CCOC(=O)c1c(C)[nH]c(C)c1S(=O)(=O)NCC1CCN(Cc2ccccc2F)CC1	4.3	-23.5	-20.4	-2.6	0.8
O=S(=O)(/N=C(\c1ccccc1)N1CCOCC1)c1cccs1	0.2	-6.5	0.6	-4.9	0.1
Cc1ccc(NC(=O)COc2ccccc2)c(NC(=O)c2ccccc2C)c1	-2.7	.	-6.3	.	.
COC(=O)N/N=C\c1cc2c(cc1Br)OCO2	-5.6	-11.4	-10.4	-3.4	-1.2
